The supplement of paper PMC7866885, “A novel bicyclic 2,4-diaminopyrimidine inhibitor of Streptococcus suis dihydrofolate reductase” (PeerJ, 2021)
± gives the standard deviation.

How the values were obtained:
[1] = tested on: Streptococcus suis HE06; test: percent growth relative to DMSO control; higher = less growth inhibition; conditions: 10 µM; incubation time 18 h
Experimental: (§1)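 CLSI broth microdilution: 5x10^4 CFU of Streptococcus suis (strain P1/7 or HE06) incubated with 10 µM Pathogen Box compound in cation-adjusted Mueller Hinton broth, 37 °C, 5% CO2, 18 h. Growth read as OD600 and expressed as percent of the DMSO-treated control (100%); mean ± SD of three independent experiments.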

[2] = tested on: Streptococcus suis P1/7; test: as above; conditions: 10 µM; incubation time 18 h
Experimental: as §1

SMILES | percent growth [1] | percent growth [2]
c1ccc(-c2nc(NC3CCCCC3)cc(C3CC3)n2)nc1 | 7.51 ± 12% | 0.494 ± 1.2%
CC1=Nc2ccc(Cl)cc2C(c2ccccc2)N1CCNC(=O)CN(C)C (stereo not given) | 84.8 ± 4.2% | 84.5 ± 16%
O=C(c1ccc(F)cc1)N(CCNc1ccccc1)c1ccccc1 | 106 ± 17% | 122 ± 66%
CC(=O)N1CCN(c2ccc(Oc3ccc(Cl)cc3O)cc2)CC1 | 142 ± 58% | 95.7 ± 30%
COC(=O)Nc1nc2cc(C(=O)c3ccccc3)ccc2[nH]1 | 86 ± 8.2% | 74.9 ± 28%
COc1ccc(-c2cncc3ccc(C(=O)NCCCn4ccnc4)nc23)cc1 | 103 ± 28% | 70.1 ± 27%
C[C@H]1c2cccc(O)c2C(=O)C2=C(O)[C@]3(O)C(=O)C(C(N)=O)=C(O)[C@@H](N(C)C)[C@@H]3[C@@H](O)[C@@H]21 | 10.4 ± 18% | 1.89 ± 3.3%
CNC(=O)C1Cc2c([nH]c3cc(Cl)ccc23)C2(CCN(CCc3ccccc3)CC2)N1 (stereo not given) | 95.5 ± 23% | 77.4 ± 9%
CCNC(=O)C(C)Nc1nc(-c2cccnc2)nc2sc(C)c(C)c12 (stereo not given) | 101 ± 8.4% | 64.5 ± 34%
Nc1nc(N)c2c3c(sc2n1)CN(Cc1ccccc1)CC3 | 94.5 ± 3.1% | 87.8 ± 9.9%
COC(=O)c1ccc(F)cc1NS(=O)(=O)c1cccc(-c2cnn(Cc3ccccc3)c2)c1 | 99.6 ± 8.2% | 127 ± 52%
N#CCN(CCCCN1CCN(c2ccc(F)cc2)CC1)C(=O)OCc1ccccc1 | 93.7 ± 14% | 75.8 ± 19%
COc1ccc(N(CCc2cccc(C)n2)C(=O)C2CCCCC2)cc1 | 115 ± 37% | 105 ± 28%
O=C(Nc1cccc(-c2ccc(NCCCN3CCCC3)nc2)c1)c1ccccc1 | 96.7 ± 23% | 72.5 ± 24%
NC(=O)c1cc(-c2ccsc2)ccc1OCCOc1ccccc1 | 118 ± 40% | 120 ± 58%
N#Cc1nc(-c2ccccc2)oc1S(=O)(=O)c1ccc(Cl)cc1 | 96.9 ± 9.2% | 85.2 ± 19%
O=C1Nc2ccc(Br)cc2C12NCCc1c2[nH]c2ccccc12 (stereo not given) | 94.7 ± 15% | 112 ± 38%
COc1cc(-c2cc(-c3ccc(S(C)(=O)=O)cc3)cnc2N)ccc1O | 106 ± 34% | 70.7 ± 22%
N=C(N)c1ccc(OCCCCCOc2ccc(C(=N)N)cc2)cc1 | 146 ± 200% | 37.1 ± 32%
Cc1cc(C(=O)Nc2cnn(Cc3ccc(Cl)cc3Cl)c2)no1 | 94.2 ± 5.5% | 97.5 ± 11%
Cc1ccc(S(=O)(=O)Nc2ccc(CN3CCN(C(=O)c4cccc(C#N)c4)CC3)cc2)cc1 | 104 ± 9.6% | 114 ± 40%
CCC(NC(=O)c1ccccc1NC(=O)c1ccc(C)cc1)C(=O)OC (stereo not given) | 92 ± 4.7% | 78.1 ± 18%
Cc1ncc(-c2ccnc(Nc3ccc(S(C)(=O)=O)cc3)n2)n1C(C)C | 89.7 ± 4.3% | 150 ± 100%

SMILES | percent growth [1] | percent growth [2]
c1ccc2c(c1)CN(CC1CC1)CC1(CCN(Cc3c[nH]c4cnccc34)CC1)O2 | 85.1 ± 15% | 91.8 ± 5.5%
c1coc(CNc2nc(N3CCCCC3)nc3ccccc23)c1 | 78 ± 7.8% | 89 ± 32%
CCN(CC)CCCN1CCN(C(=O)c2cccc(-c3noc(C(F)(F)F)n3)c2)CC1 | 90.3 ± 14% | 138 ± 110%
Cc1cc(OCC(=O)NCc2ccccc2)c2cc(Br)ccc2n1 | 94.8 ± 9.9% | 176 ± 160%
Cc1ccc2[nH]c(C3CCCNC3)c(-c3ccncc3)c2c1 (stereo not given) | 108 ± 31% | 89.8 ± 7.2%
CN1CCN(c2nccc3nc(-c4ccc(F)c(F)c4)[nH]c23)CC1 | 82.2 ± 21% | 68.8 ± 13%
CCC(Sc1nc2ccccc2o1)C(=O)Nc1nnc(C)s1 (stereo not given) | 34.1 ± 46% | 0.154 ± 0.27%
Cc1nn2c(O)c3c(nc2c1-c1ccc(F)cc1)CCCC3 | 63.3 ± 22% | 45.5 ± 21%
N#Cc1ccc(-c2ccc(OCC(N)=O)cc2)cc1 | 91.4 ± 11% | 94.4 ± 35%
CN1CCCC1CCO[C@](C)(c1ccccc1)c1ccc(Cl)cc1 (stereo not given in full) | 86.3 ± 9.2% | 78.1 ± 43%
O=C1[C@@H](Oc2ccccc2)[C@@H](c2ccc(Cl)cc2)N1CCn1cnc2c(NCc3ccccc3)ncnc21 | 94.9 ± 4.6% | 112 ± 21%
O=C(Nc1ccc(C(F)(F)F)c(C(F)(F)F)c1)c1cc(Cl)ccc1O | 0% | 6.44 ± 11%
CC(C)(C)C(=O)N(CCCCCCN1C[C@H](O)[C@@H](O)[C@H](O)[C@H]1CO)C1CCCCCC1 | 122 ± 27% | 130 ± 56%
CC1(COc2ccc(N3CCC(Oc4ccc(OC(F)(F)F)cc4)CC3)cc2)Cn2cc([N+](=O)[O-])nc2O1 (stereo not given) | 91.7 ± 9.5% | 114 ± 61%
CCC(=O)Nc1ccccc1C(=O)Nc1ccccn1 | 93.7 ± 5.2% | 103 ± 41%
CCOc1ccc(-c2nc(CNCCc3ccc(F)cc3)cs2)cc1 | 97.3 ± 4.6% | 29.5 ± 51%
O=C(OCc1ccccc1)N1CCC(c2cc(-c3ccncc3)c(-c3ccc(F)cc3)[nH]2)CC1 | 126 ± 61% | 92 ± 13%
NC(CC(=O)c1ccc(Cl)cc1Cl)C(Cl)(Cl)Cl (stereo not given) | 58.8 ± 39% | 23.2 ± 36%
COc1cccc(-c2cc3c(Nc4cccnc4)nccc3[nH]2)c1 | 226 ± 230% | 83.9 ± 23%
NCCCC(N)(C(=O)O)C(F)F (stereo not given) | 84.8 ± 12% | 90.1 ± 16%
CS(=O)(=O)c1ccc(C(=O)N(CC2CCCO2)c2nc3ccccc3s2)cc1[N+](=O)[O-] (stereo not given) | 91.7 ± 7.5% | 108 ± 18%
CS(=O)(=O)c1cccc(-c2cnc3[nH]cc(-c4ccc(CCC(=O)O)cc4)c3c2)c1 | 68.7 ± 5.5% | 52.9 ± 34%
COc1cc(C2=NCCN2)ccc1-c1cn(-c2cccc(C3=NCCN3)c2)nn1 | 82.9 ± 23% | 73 ± 4.1%

SMILES | percent growth [1] | percent growth [2]
COC(=O)c1c(NC(=O)c2cc3ccccc3oc2=O)sc2c1CCN(Cc1ccccc1)C2 | 84.2 ± 11% | 149 ± 81%
CC(=O)NCC1CN(c2ccc(-c3ccc(CO)cc3)c(F)c2)C(=O)O1 (stereo not given) | 0% | 0.214 ± 0.37%
O=C(NC1CCCCC1)N1CCN(Cc2ccc3c(c2)OCO3)CC1 | 78.5 ± 7.2% | 52.2 ± 38%
Cc1cc(Nc2ccncc2)n2nc(C)c(-c3ccccc3Cl)c2n1 | 73.9 ± 22% | 105 ± 37%
COC(=O)C1=C(C)NC(C)=C(C(=O)OC(C)C)C1c1cccc2nonc12 (stereo not given) | 73.1 ± 15% | 73.6 ± 34%
CCn1ncc2c(NC3CCOCC3)c(CNC(=O)c3ccnn3C)c(C)nc21 | 109 ± 24% | 85.7 ± 26%
CC1=Nc2ccc(Cl)cc2C(O)(c2ccc(C)cc2)N1CCN1CCCCC1 (stereo not given) | 98.9 ± 32% | 91 ± 28%
CC(C)(C)C1CCC(CC2=C(O)C(=O)c3ccccc3C2=O)CC1 (stereo not given) | 17.3 ± 28% | 36.3 ± 11%
Cn1ncc2c(N3CCOCC3)nc(NCCc3c[nH]c4ccccc34)nc21 | 76.5 ± 10% | 78.8 ± 17%
CC(=O)N(CCN(C(=O)c1ccc(F)cc1)c1ccccc1)c1ccccc1 | 86.6 ± 26% | 69 ± 13%
CC(=O)NC[C@H]1CN(c2ccc(N3CCSCC3)c(F)c2)C(=O)O1 | 3.44 ± 3.9% | 2.2 ± 3.8%
O=C(NCc1ccoc1)N1CCN(Cc2ccc3c(c2)OCO3)CC1 | 94 ± 5.7% | 78.3 ± 6.3%
Cc1cccc(Cn2ccc(NC(=O)c3ccc4c(c3)OCO4)n2)c1 | 75.3 ± 22% | 102 ± 23%
CC(C)(C)c1ccc(N[C@@H]2CCCC[C@H]2NC(=O)c2ccco2)cc1 | 104 ± 7.9% | 78.1 ± 19%
CC(C)(C)n1nc(-c2ccccc2)c2c(N)ncnc21 | 79.7 ± 12% | 84.5 ± 20%
Cc1cc(C)nc(-n2nc(C)cc2Nc2ccccc2)n1 | 0.964 ± 1.7% | 0.0724 ± 0.12%
CNC(=O)c1nn(C)c2c1C(C)(C)Cc1cnc(Nc3ccc(N4CCN(C)CC4)cc3)nc1-2 | 88.7 ± 21% | 92.6 ± 19%
COc1cccc2c(C)nc(N=C(N)N)nc12 | 57.7 ± 22% | 66.8 ± 52%
CCc1ccc(S(=O)(=O)Nc2cc(CN3CCN(CCC(C)C)CC3)ccc2C)cc1 | 95.7 ± 12% | 73.2 ± 8.1%
CN1CCC(NCc2cccc(-c3ccc(S(=O)(=O)NCc4ccccc4)cc3)c2)CC1 | 94.9 ± 28% | 70.3 ± 11%
Cc1cc(C)cc(COc2ccc3c(C)c(CCC(=O)O)c(=O)oc3c2C)c1 | 39.9 ± 40% | 35.3 ± 14%
C[C@H](c1ccc2c(c1)CCCC2)N(C)c1ncc2c(N)nc(N)nc2n1 | 84.7 ± 9.1% | 76.6 ± 18%
O=C(NCCN1CCCC1)c1cc(NCCCCN2CCC(F)(F)CC2)nc2ccc(Cl)cc12 | 93 ± 6.6% | 79.3 ± 14%

SMILES | percent growth [1] | percent growth [2]
Cc1ccc2c(c1C)NC(=O)C21NN=C(c2ccccc2)S1 (stereo not given) | 0.434 ± 0.78% | 0.432 ± 0.48%
CN1CCN(c2nccc3[nH]c(-c4cccc(F)c4)cc23)CC1 | 97.4 ± 6.1% | 96 ± 26%
CC(C)(CN)c1nc(-c2ccc(Cl)c(O)c2)c(-c2ccnc(N)n2)[nH]1 | 90.9 ± 6.5% | 79.2 ± 20%
O=C(NCCc1c[nH]c2ccccc12)c1cc2ccccc2oc1=O | 104 ± 6% | 74.1 ± 8.7%
c1ccc(Oc2ccc(-c3cc(N4CCNCC4)[nH]n3)cc2)cc1 | 106 ± 35% | 67.6 ± 28%
Cc1cc(Nc2ccc(C(F)(F)F)cc2)n2ccnc2n1 | 113 ± 12% | 97.6 ± 41%
Cc1ccc2oc(-c3cc(NC(=O)Cc4ccccc4)ccc3Cl)nc2c1 | 93.1 ± 13% | 78.5 ± 4%
COc1ccc(C2CC(c3cccs3)=NN2C(=O)c2ccco2)cc1OC (stereo not given) | 75.4 ± 3% | 99.7 ± 26%
CC(C)(C)OC(=O)N1CCN(c2cc(-c3ccc(Oc4ccccc4)cc3)n[nH]2)CC1 | 89.6 ± 5.8% | 28.7 ± 42%
COc1ccc(C2(C(=O)Nc3ccc(Br)cc3)CCCC2)cc1 | 120 ± 25% | 92.5 ± 15%
COc1cc(Br)cc2cc(C(=O)Nc3cccc(C(F)(F)F)c3)c(=O)oc12 | 116 ± 26% | 115 ± 52%
COc1ccc(C2=NCCN2)cc1-c1cn(-c2cccc(C3=NCCN3)c2)nn1 | 99.9 ± 10% | 87.9 ± 21%
Nc1nccc2ccc(Oc3ccncc3)cc12 | 97.4 ± 7% | 84.2 ± 8.7%
CNCCC(Oc1ccc(C(F)(F)F)cc1)c1ccccc1 (stereo not given) | 104 ± 4% | 98.5 ± 39%
CCCCc1ccc(C(=O)Nc2nccc3ccccc23)nc1 | 32.4 ± 32% | 13.4 ± 21%
CC(C)(C)n1nc(Cc2cccc3ccccc23)c2c(N)ncnc21 | 90.1 ± 3.1% | 87.7 ± 16%
CC(C)(C)n1nc(Cc2ccc(F)c(Cl)c2)c2c(N)ncnc21 | 91.5 ± 3.1% | 105 ± 51%
CC[C@@H]([C@H](C)O)n1ncn(-c2ccc(N3CCN(c4ccc(OC[C@@H]5CO[C@@](Cn6cncn6)(c6ccc(F)cc6F)C5)cc4)CC3)cc2)c1=O | 76.2 ± 4.8% | 77.5 ± 0.79%
Nc1ncc(-c2cn[nH]c2)cc1-c1nc2cc(Cl)cnc2[nH]1 | 90.8 ± 5.4% | 74 ± 15%
OC[C@H]1O[C@@H](n2c3ccc(Cl)cc3c3c(-c4cc5ccccc5o4)ncnc32)C(O)[C@H]1O (stereo not given in full) | 93 ± 20% | 74.8 ± 13%
O=C1COCc2ccc(Br)cc2N1Cc1ccc(C(F)(F)F)cc1 | 84.3 ± 26% | 75.4 ± 7.3%
